From PubChem
GLS inhibitor – inhibitors of human glutaminase (GLS) | AID 624170 | GLS enzymatic activity, qHTS titration | Potency, µM (highest dose often 45.5 µM), for inactives: top-dose activity change, negative = inhibition, hits mostly inhibitors | 410,000 compounds, 0.21% hits; note: % is set by controls: 0 for no effect and ±100 for the full control effect
Target sequence (O94925 whole entry, looked up): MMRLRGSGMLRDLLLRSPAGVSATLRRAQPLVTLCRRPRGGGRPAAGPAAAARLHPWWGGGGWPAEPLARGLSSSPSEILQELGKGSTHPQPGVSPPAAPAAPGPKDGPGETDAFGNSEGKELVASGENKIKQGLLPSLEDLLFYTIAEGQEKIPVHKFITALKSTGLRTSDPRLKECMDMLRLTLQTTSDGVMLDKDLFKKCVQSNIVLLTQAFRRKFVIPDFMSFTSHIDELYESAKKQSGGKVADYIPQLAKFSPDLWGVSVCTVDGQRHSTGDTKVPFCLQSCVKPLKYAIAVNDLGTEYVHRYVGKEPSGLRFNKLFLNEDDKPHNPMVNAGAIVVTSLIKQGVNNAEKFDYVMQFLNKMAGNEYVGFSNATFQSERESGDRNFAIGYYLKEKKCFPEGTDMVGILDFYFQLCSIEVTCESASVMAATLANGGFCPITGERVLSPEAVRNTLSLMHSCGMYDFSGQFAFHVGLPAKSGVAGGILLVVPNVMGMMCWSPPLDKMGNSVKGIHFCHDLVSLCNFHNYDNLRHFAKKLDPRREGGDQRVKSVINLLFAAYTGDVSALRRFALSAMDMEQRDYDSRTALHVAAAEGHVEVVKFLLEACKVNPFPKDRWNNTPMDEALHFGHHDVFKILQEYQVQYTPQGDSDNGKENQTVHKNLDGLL
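Enzyme dispensed in phosphate buffer (45 mM, pH 8.2, 0.02% Tween-20), compounds pinned in, then 1 mM L-glutamine solution and the glutamate oxidase–HRP–Amplex Red mix added; fluorescence read immediately and again after 30 min at room temperature.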
G9a inh – G9a (human) methyltransferase inhibition. Q96KQ7. G9a H3K9 monomethylation, AlphaScreen, 2 h. 350,000 compounds, 8.8% hits. Potency, µM (doses to about 102 µM), inactives show at the highest dose activity, negative = inhibition, usual class: inhibitors; note: % is set by controls: 0 for no effect and ±100 for the full control effect; nearly all actives have a fitted effect of over 75% in size
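Methyltransferase reactions run at room temperature for 2 h (20 nM enzyme, 500 nM biotin-H3K9 peptide, 20 uM SAM) after a 15 min compound preincubation; product detected by AlphaScreen beads and anti-H3K9me1 antibody.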
JMJD2A Tudor – JMJD2A Tudor domain (human) inhibition; O75164; AlphaScreen JMJD2A-Tudor / H3K4me3 peptide binding; Potency, µM (series often up to 114 µM), without a hit: at the top dose activity change, negative = inhibition, usual class: inhibitors; 390,000 compounds, 4.4% hits; AID 504339; note: % is set by controls: 0 for no effect and ±100 for the full control effect; nearly all actives have a fitted effect of over 50% in size
HP1b chromo inh – blocks HP1-beta chromodomain binding to methylated histone tails; P83916; AlphaScreen HP1-beta / biotin-H3K9me3 peptide binding; Potency, µM (highest dose often 114 µM), for inactives: top-dose activity change, negative = inhibition, actives largely listed as inhibitors; 390,000 compounds, 0.56% hits; note: nearly all actives have a fitted effect of over 70% in size
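HP1-beta protein (50 nM final) preincubated 30 min at room temperature with biotinylated H3(1-18)K9me3 peptide (50 nM) in PBS pH 7.4, 0.01% Tween-20, then compound added for 30 min. AlphaScreen streptavidin donor/nickel chelate acceptor beads (10 ug/mL final), 30 min dark, luminescence read.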
BAZ2B block – inhibitors of human BAZ2B bromodomain | 360,000 compounds, 4.4% hits | Q9UIF8 | AlphaScreen BAZ2B-H3K14Ac peptide displacement | Potency, µM (doses to about 114 µM), for the others: at the highest dose activity change, negative = inhibition, hits mostly inhibitors; note: % is set by controls: 0 for no effect and ±100 for the full control effect; nearly all actives have a fitted effect of over 60% in size
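Compounds, titrated to a top concentration of 110 uM, were incubated 30 min at room temperature with preformed BAZ2B/acetyl-K14 H3 peptide complex (50 nM each). Proximity signal was measured by AlphaScreen after 20 min with beads.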
Numbers without * were called inactive; [ ] = dose if it differs, or a comment. This is a sample that favours compounds with a hit; in the whole collection about 10% have one here. Calls come from the whole dose curve; as a rule, active = well fitted curve in the direction sought with a large enough effect; inconclusive = small, poorly fitted or top-dose-only effect, or another doubt; inactive = no such curve, though single readings can be large; an effect the other way counts as inactive or inconclusive. Potency is the fitted concentration of half-maximal effect.

For COc1ccc(C(=O)NCCCNC(=O)c2ccco2)cc1OC the results were GLS inhibitor 3%, G9a inh 28%, JMJD2A Tudor 3%, HP1b chromo inh -2% and BAZ2B block 5%.
Screening COc1ccc(C)cc1NS(=O)(=O)c1ccc2c3c(cccc13)C(=O)N2 returned GLS inhibitor 10%, G9a inh -37%[59 µM], JMJD2A Tudor 56µM*, HP1b chromo inh -59% and BAZ2B block -21%.
`CCCc1nc2c(sc3nc4c(cc32)COC(C)(C)C4)c(=O)n1CCN(CC)CC` gave GLS inhibitor 4%, G9a inh inconclusive, JMJD2A Tudor -3% and HP1b chromo inh 8%.
`COc1ccccc1Cn1c(=S)[nH]c2cc(C(=O)NCCCN3CCOCC3)ccc2c1=O` gave GLS inhibitor inconclusive, G9a inh 35µM*, JMJD2A Tudor -23%, HP1b chromo inh 39% and BAZ2B block -36%.
`O=C(Cc1ccccc1)Nc1cccc([N+](=O)[O-])c1` gave GLS inhibitor -1%, G9a inh inconclusive, JMJD2A Tudor -6%, HP1b chromo inh 65% and BAZ2B block -2%.
For O=C(Nc1ccc(CN2CCOCC2)cc1)c1ccc(-c2cccc([N+](=O)[O-])c2)o1 the results were GLS inhibitor 8%, G9a inh -17%, JMJD2A Tudor -29%, HP1b chromo inh -6%[57 µM] and BAZ2B block -26%.
`CCCOc1ccc(N2C(=O)C3ON(c4ccccc4)C(c4ccc(O)c(OC)c4)C3C2=O)cc1` (stereo unspecified) gave GLS inhibitor inconclusive, G9a inh 50µM*, JMJD2A Tudor -25%, HP1b chromo inh 19% and BAZ2B block -19%.
`COc1cccc(CNC(=O)c2cc3c(cc2Cl)N2CCCCCC2=NS3(=O)=O)c1` gave GLS inhibitor 1%, G9a inh 11µM*, JMJD2A Tudor -9%, HP1b chromo inh 33% and BAZ2B block 10%.
For O=C(COC(=O)c1ccccc1F)NC1CCCC1 the results were GLS inhibitor 83%, G9a inh 12%[0.501 µM], JMJD2A Tudor -1%, HP1b chromo inh 19% and BAZ2B block -1%.
For CCn1c(C(=O)N2CCC(C(=O)N3CCN(c4cc(C)ccc4C)CC3)CC2)cc2sccc21 the results were GLS inhibitor 0%, G9a inh inconclusive, JMJD2A Tudor 22µM*, HP1b chromo inh inconclusive and BAZ2B block 22µM*.
`COc1cccc(NC2=CC(c3ccc(C(C)C)cc3)N(c3cccc(OC)c3)C2=O)c1` (stereo unspecified) gave GLS inhibitor 14%, G9a inh inconclusive, JMJD2A Tudor -34%, HP1b chromo inh -13% and BAZ2B block inconclusive.
For Cc1nnc(C)n1/N=C/c1ccccc1 the results were GLS inhibitor 2%, G9a inh 23%, JMJD2A Tudor -16%, HP1b chromo inh 5% and BAZ2B block 8%[57.1 µM].
Screening COc1ccc(Cn2nnc(C(=O)Nc3ccc(F)cc3)c2N)cc1 returned GLS inhibitor 24%, G9a inh 12%[59 µM], JMJD2A Tudor -3%, HP1b chromo inh 42% and BAZ2B block 3%.
For Cc1ccc(CNCC(=O)Nc2ccc(N3CCOCC3)cc2)cc1 the results were GLS inhibitor 10%, JMJD2A Tudor 1.4µM*, HP1b chromo inh 40µM* and BAZ2B block 35µM*.
`Cc1cc(C)c(C)c(SCC(=O)Nc2oc(C)c3c(C)n[nH]c(=O)c23)c1C` gave GLS inhibitor -3%, G9a inh 4µM*, JMJD2A Tudor -21%, HP1b chromo inh 12% and BAZ2B block 4%.
For C[C@@H]1Cc2c(O)c(O)cc(O)c2C(=O)O1 the results were GLS inhibitor -23%, G9a inh -151%[59 µM], JMJD2A Tudor 56µM*, HP1b chromo inh inconclusive and BAZ2B block inconclusive.
`CC(=O)Nc1cccc(S(N)(=O)=O)c1C` gave GLS inhibitor -9%, G9a inh 2%, JMJD2A Tudor -1%, HP1b chromo inh 89% and BAZ2B block -2%.
Cc1ccc(NC(=O)CN(C)C(=O)COc2cccc3cccnc23)cc1 was read as GLS inhibitor 6%, G9a inh inconclusive, JMJD2A Tudor inconclusive, HP1b chromo inh 3% and BAZ2B block 50µM*.
`O=C(Nc1ccccc1N1CCCC1)c1ccc([N+](=O)[O-])o1` gave GLS inhibitor 13%, G9a inh 3%[12.7 µM], JMJD2A Tudor inconclusive, HP1b chromo inh -15% and BAZ2B block 32µM*.
Cc1ccc(-c2nc(S(=O)(=O)c3ccc(Cl)cc3)c(N3CCCCC3)o2)cc1 was read as GLS inhibitor -7%, G9a inh 2.8µM*, JMJD2A Tudor -34%, HP1b chromo inh inconclusive and BAZ2B block inconclusive.
Screening CCCCOc1ccc(C(=O)NCC(=O)N(C)CC(=O)Nc2ccc(N3CCOCC3)cc2)cc1 returned GLS inhibitor 26%, G9a inh 25µM*, JMJD2A Tudor -31%, HP1b chromo inh -11% and BAZ2B block -2%.
`CCN(CC)CCCOc1ccc(Cl)c(Cl)c1` gave GLS inhibitor 6%, G9a inh 10µM*, JMJD2A Tudor 0.89µM*, HP1b chromo inh -49% and BAZ2B block inconclusive.
Screening O=S(=O)(NCCSCc1c(Cl)cccc1Cl)c1ccc2c(c1)OCCO2 returned GLS inhibitor 1%, G9a inh 39%, JMJD2A Tudor 1%, HP1b chromo inh 36% and BAZ2B block -1%[57.1 µM].
For O=C(CN1CCOc2ccccc21)NCc1ccco1 the results were GLS inhibitor 21%, G9a inh inconclusive, JMJD2A Tudor -13%, HP1b chromo inh 41% and BAZ2B block -1%.
For COc1c(Br)cc(C(N)=O)cc1OCc1ccccc1 the results were GLS inhibitor -1%, G9a inh 18%[59 µM], JMJD2A Tudor -2%, HP1b chromo inh 35% and BAZ2B block 0%.
`COc1ccc(CNC(=O)C2=CCN(S(=O)(=O)c3ccc(C)cc3)CC2)cc1` gave GLS inhibitor 0%, G9a inh 45µM*, JMJD2A Tudor -8%, HP1b chromo inh 24% and BAZ2B block 5%.
`COC(=O)[C@@]1(Cc2ccc(F)cc2)[C@H]2c3cc(C(=O)N4CCCC4)n(CCc4ccc(OC)c(Br)c4)c3C[C@H]2CN1C(=O)c1ccccc1` gave GLS inhibitor 0%.
N#Cc1cc([N+](=O)[O-])cnc1N(CCO)CCO was read as GLS inhibitor 0%, G9a inh 7.1µM*, JMJD2A Tudor -6%, HP1b chromo inh 26% and BAZ2B block -2%.
For COc1ccc(OCC(O)CN2CCN(c3ccc(OC)cc3)CC2)cc1 (stereo unspecified) the results were GLS inhibitor 9%, G9a inh 32µM*, JMJD2A Tudor inconclusive, HP1b chromo inh 3% and BAZ2B block -17%.
For CN(C)CCNC(=O)/C(=C/c1ccc(-c2ccc(Cl)cc2)o1)NC(=O)c1ccccc1 the results were GLS inhibitor 7%, G9a inh inconclusive, JMJD2A Tudor -33%, HP1b chromo inh -8% and BAZ2B block -32%.
